HT1080NT lethal: kills 2HG-producing HT-1080-NT fibrosarcoma cells. HT-1080-NT fibrosarcoma viability, CellTiter-Glo ATP luminescence, 48 h. Potency, µM (series often up to 46.1 µM), most hits filed as cytotoxic. 360,000 compounds, 1.6% hits;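 also: NT is the 2HG producing partner of a matched IDH1 knockdown line; nearly all actives have a fitted effect of over 55% in size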
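Compounds were tested in concentration-response format on HT-1080-NT cells for 48 hours at 37 degrees C. Cell viability came from CellTiter-Glo luminescence; curves were classified by r2, response magnitude and activity.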
TDP1 cell CPT: DT40-hTDP1 cell growth loss with CPT. chicken DT40 Tdp1-/-;hTDP1 cells + 20 nM CPT, ATP luminescence, 48 h. Potency, µM (highest dose often 46.2 µM), usual class: inhibitors. 420,000 compounds, 12% hits. AID 686979; also: nearly all actives have a fitted effect of over 55% in size
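Cell growth measured by CellTiter-Glo luminescence after a minimum 48 h, 37 C compound exposure with 20 nM CPT in Tdp1-knockout DT40 cells stably expressing hTDP1, seeded 400/well; qHTS titration format.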
HT1080 IDH1KD tx: kills HT-1080 cells with IDH1 knockdown. HT-1080 IDH1 knockdown viability, ATP luminescence, 48 h. Potency, µM (titrated, usually from 46.1 µM), hits mostly cytotoxic. 360,000 compounds, 2% hits
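After a 2 h attachment period, IDH1KD HT-1080 cells took pin-transferred compound for 48 h at 37 °C; ATP-based luminescence after 10 min room-temperature reagent incubation reported viability.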
TGFb SMAD3 inh: inhibitors of TGF-b signaling | HepG2 CAGA-GFP TGF-b/SMAD3 reporter, GFP fluorescence, 18 h; TGF-beta stimulated, 500 pg/mL final | Potency, µM (highest dose often 46.1 µM), most hits filed as inhibitors | 410,000 compounds, 1.2% hits; also: nearly all actives have a fitted effect of over 65% in size
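TGF-beta reporter screen: HEPG2 CAGA-GFP, 1% FBS, 500 pg/mL TGF-beta final, 18 h; per-cell GFP summed per well; curves fitted and categorized by class.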
TDP1 cell noCPT: qHTS for Inhibitors of human tyrosyl-DNA phosphodiesterase 1 (TDP1): qHTS in cells in absence of CPT | 420,000 compounds, 15% hits | Potency, µM (doses to about 46.2 µM), most hits filed as inhibitors | DT40 Tdp1-/- hTDP1 cells, no CPT, ATP luminescence, 48 h | AID 686978, 2013; also: nearly all actives have a fitted effect of over 55% in size
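Stably hTDP1-transfected Tdp1-null chicken DT40 cells were treated with library compounds minus camptothecin and grown for at least 48 hr at 37 °C, after which cellular ATP was quantified by luminescence.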
HepG2 viability: kills HepG2 cells in TGF-b inhibitor counter-screen; HepG2 CAGA-GFP viability, ATP luminescence, 18 h; Potency, µM (series often up to 46.1 µM), most hits filed as cytotoxic; 410,000 compounds, 0.76% hits; AID 588856
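HepG2 CAGA-GFP cells (1000/well, DMEM with 1% FBS) received compound, then TGF-beta at 500 pg/mL final, and were incubated 18 hours at 37 degrees C. Viability was read by CellTiter-Glo luminescence. Media-only wells were set as complete cell-killing and DMSO as no toxicity.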
Hits are given with their value; i = inactive; ? = inconclusive; nt = no result given; [ ] = remark or other dose. Compounds with a hit are over-represented: about 17% of the library has one in this group of screens. Calls follow the shape of the dose curve; as a rule, active = well fitted curve in the direction sought with a large enough effect; inconclusive = small, poorly fitted or top-dose-only effect, or another doubt; inactive = no such curve, though single readings can be large; an effect the other way counts as inactive or inconclusive.

SMILES	HT1080NT lethal	TDP1 cell CPT	HT1080 IDH1KD tx	TGFb SMAD3 inh	TDP1 cell noCPT	HepG2 viability
COC(=O)c1ccc(C(=O)OC)c(NC(=S)N2CCCC(C)C2)c1 (configuration not stated)	i	i	i	i	i	i
CCN(CC)C(=O)CSc1nc(N)c2c3c(sc2n1)CC(C)CC3 (configuration not stated)	i	?	?	i	21µM	i
CCCn1c(NC(=O)CN2C(=O)NC3(CCCCC3)C2=O)nc2ccccc21	?	?	i	i	23µM	i
CN1CCN(c2ncc3nc(-c4cccc(C#N)c4)c(=O)n(CCC#N)c3n2)CC1	nt	?	nt	nt	20.6µM	nt
O=C(N/N=C/c1cc([N+](=O)[O-])ccc1O)C12CC3CC(CC(C3)C1)C2	i	?	i	i	23.1µM	i
COCCNS(=O)(=O)c1ccc2c3c(cccc13)C(=O)N2C	i	i	i	i	i	i
CCO[C@@H]1OC(C(=O)NC2CC2)=C[C@H](c2ccc(C(F)(F)F)cc2)[C@H]1CCCO	i	?	i	i	?	i
O=C(c1ccc(-c2ccc([N+](=O)[O-])cc2)o1)N1CCCC(C(F)(F)F)C1 (configuration not stated)	i	?	i	i	?	i
C=C(Br)Cn1c(CC(C)C)nc2ccccc21	i	12µM	i	i	9.2µM	i
COc1c(C)cc(C(O)c2ncc(-c3ccccc3Cl)[nH]2)cc1C (configuration not stated)	?	i	?	i	?	i
Cc1cc2oc(=O)c(CC(=O)NCCCN(C)C)c(C)c2c2occ(C(C)(C)C)c12	18µM	?	5.8µM	?	?	22µM
O=c1[nH]c(CSc2ncnc3sc(-c4ccccc4)cc23)nc2ccccc12	i	16µM	i	i	13µM	i
C=CCn1c(Cc2csc(N)n2)nnc1SCC(=O)Nc1ccccc1C(F)(F)F	i	i	i	i	i	i
COCCn1ccc(O)c(Cc2ccccc2)c1=O	i	i	i	i	i	i
S=C(NCc1ccco1)N/N=C/c1ccc(Cl)cc1	i	?	i	13µM	21µM	i
COc1ccc(CCNC(=O)c2c(O)nc3c(C)cccn3c2=O)cc1	nt	16.4µM	nt	i	?	i
CCN(CC)S(=O)(=O)c1cccc(NC(=O)COC(=O)C2COc3ccccc3O2)c1 (configuration not stated)	i	i	i	i	i	i
CN(CCOc1ccc(Cl)cc1)CC(=O)Nc1ccc(OC(F)F)cc1	i	?	i	?	i	i
COc1ccc(-n2c(=O)c3ccccc3n(Cc3ccccc3F)c2=O)cc1OC	i	?	i	i	?	i
COc1cccc(N2CCN(S(=O)(=O)c3ccc4c(c3)N(C(C)=O)CCO4)CC2)c1	?	?	i	i	?	i
O=S(=O)(O/N=C1\CCCc2ccccc21)c1ccccc1	i	i	i	i	i	i
COc1ccccc1-c1cnc(C(O)c2ccc(SC)cc2)[nH]1 (configuration not stated)	i	29µM	i	i	?	i
COc1cc(OC)c(C=NNC(=S)NC23CC4CC(CC(C4)C2)C3)c(OC)c1	i	6.5µM	i	i	6.5µM	i
Cc1ccc(NC(=O)Cn2cnc3sc(C)c(S(=O)(=O)N4CCN(c5ncccn5)CC4)c3c2=O)cc1F	nt	i	nt	i	?	i
CC[C@H](C)C(N)c1cn([C@@H](CC(N)=O)C(=O)N2CCNCC2)nn1 (some centres not stated)	i	i	i	i	i	i
SMILES	HT1080NT lethal	TDP1 cell CPT	HT1080 IDH1KD tx	TGFb SMAD3 inh	TDP1 cell noCPT	HepG2 viability
CC(NC(=S)Nc1ccc(OC(F)F)c(Cl)c1)C(C)(C)C (configuration not stated)	?	?	?	13µM	?	i
CCCCCCCC/C=C\CCCCCCCC(=O)NCCc1ccc(O)c(O)c1	4.61µM	1.03µM	23.1µM	?	2.91µM	i
CC1=C(c2ccccc2)[N+](=O)C2(CCCC2)N1[O-]	i	i	i	i	i	i
CCN(CC)c1ccc(/C=N\NC(=O)c2cccc3cc[nH]c23)cc1	?	5.17µM	5.17µM	i	2.91µM	i
O=C(CSc1nnc(-c2ccccc2F)o1)N1CCc2ccccc21	nt	?	nt	i	?	i
O=C(NCCc1csc(-c2ccccc2)n1)c1c(F)cccc1Cl	i	i	i	i	?	i
CCOc1ccccc1NC(=O)c1nc2nc(C)cc(C(F)F)n2n1	nt	?	nt	i	?	i
CCN1CCc2nc3sc(C(=O)Nc4cccnc4Cl)c(N)c3cc2C1	i	?	i	i	?	i
Cc1nc2c(ccc3nc(NC(=O)C(c4ccccc4)c4ccccc4)sc32)s1	i	7.3µM	i	?	7.3µM	i
COc1cc(C(=O)NN=Cc2ccc(N(C)C)cc2)cc(OC)c1OC	3.7µM	0.92µM	2.9µM	i	0.92µM	i
O=C(NCc1ccc2c(c1)OCO2)c1nc(Cn2cc(Br)cn2)no1	i	i	i	i	i	i
CN(CC(=O)Nc1ccc(F)cc1)C(=O)c1ccc(OCc2cn3ccccc3n2)cc1	i	?	i	i	?	i
Cc1ccc(C)c(CNC(=O)c2ccc3c(c2)nc2n3CCC(C)C2)c1 (configuration not stated)	nt	?	nt	i	21µM	i
CCN(CC(=O)Nc1c(F)cccc1F)C(=O)c1ccc(C)c(S(=O)(=O)N2CCCCC2)c1	i	i	i	i	i	i
Cc1cc(C)cc(Cn2cc(CN3CC(N4CCN(CCO)CC4)CS3(=O)=O)nn2)c1 (configuration not stated)	i	i	i	nt	i	nt
CCc1nn2c(-c3ccccc3OC)ccnc2c1-c1ccc(F)cc1	nt	23µM	nt	?	?	i
CCOc1cc2[nH]c(=O)n(CCCCC(=O)N3CCN(c4ccccc4OC)CC3)c(=O)c2cc1OCC	nt	13µM	nt	i	9.2µM	i
O=C(/C=C/c1cccc(Cl)c1)NCCCN1CCOCC1	i	i	i	i	i	i
CCN1CCN(c2c(Cl)cccc2NC(=O)c2cc3ccccc3o2)CC1	i	?	i	i	18µM	i
O=S(=O)(c1ccccc1)N(CC1CO1)c1cccc2ccccc12 (configuration not stated)	i	21µM	?	i	23µM	i
COc1cccc(/C=N/NC(=O)C(=O)N2CCCCCC2)c1O	?	?	13µM	i	?	i
NC(=S)N/N=C/c1ncc(C(F)(F)F)cc1Cl	10µM	0.41µM	5.2µM	4.5µM	0.52µM	i
CC(C)(C)c1ccc(S(=O)(=O)NCc2nc3cccnc3n2Cc2ccccc2Cl)cc1	nt	?	nt	?	?	i

Assay outcomes from PubChem BioAssay.
